We go through 34 molecules from PubChem BioAssay (NCATS).

The target of assay [1] is Tumor necrosis factor (Homo sapiens) (UniProt P01375). Kind of assay: qHTS assay to identify small molecules that stimulate Tumor Necrosis Factor-alpha (TNF-alpha) secretion (AID 651757; active = well fitted curve in the direction sought with a large enough effect in the signal ratio; the % refers to the signal ratio). As to conditions: Human cells, HTRF 665/615 ratio; series mostly up to 92.2 µM. Put shortly: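 THP-1 cells, 3000/well; compound 17 hrs, 37 C; add cryptate/XL665 anti-TNF-alpha antibody pair; 3 hr RT; TR-FRET (HTRF) read of secreted TNF-alpha. Quantitative HTS format.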
Tumor necrosis factor (Homo sapiens), sequence (P01375 whole entry, looked up): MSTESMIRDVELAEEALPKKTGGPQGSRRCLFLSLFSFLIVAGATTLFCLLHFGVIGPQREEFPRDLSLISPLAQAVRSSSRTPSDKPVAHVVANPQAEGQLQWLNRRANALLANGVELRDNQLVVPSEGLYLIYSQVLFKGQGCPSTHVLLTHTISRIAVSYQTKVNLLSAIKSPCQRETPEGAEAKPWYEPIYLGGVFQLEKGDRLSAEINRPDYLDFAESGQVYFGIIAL

Assay [2] has as its target Nuclear receptor ROR-gamma (Homo sapiens) (UniProt P51449). Kind of assay: qHTS assay for small molecule antagonists of the retinoid-related orphan receptor gamma (ROR-gamma) signaling pathway (AID 651802).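 Note: CHO cells with doxycycline-induced ROR-gamma expression; luciferase reporter luminescence driven by ROR response element; nearly all actives have a fitted effect of over 60% in size.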 As to conditions: ROR-gamma antagonist cell reporter assay; series mostly up to 92.2 µM. Put shortly: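 Luciferase read-out: ONE-Glo luminescence after 30 min at room temperature, following 16hr doxycycline induction at 37C, 5% CO2 of CHO cells with TET-inducible ROR and RORE-LUC reporter; decreased luminescence = reduced reporter activity.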

In assay [3] the target is Arylsulfatase A (Homo sapiens) (UniProt P15289). Kind of assay: qHTS screen for enhancers of Arylsulfatase A (ASA1): LOPAC Validation Assay (AID 720538). The conditions noted are these: ASA enzyme activity, LOPAC qHTS enhancer assay; series mostly up to 57.5 µM. In a few lines: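 Enhancer assay in patient-derived MLD fibroblasts carrying ASA-I179S: 48 h compound exposure at 37 C, then 14 h room-temperature pNCS turnover (0.5 mM final) in lysis buffer. Read by fluorescence at 525/598 nm after NaOH stop.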
Arylsulfatase A (Homo sapiens), sequence (P15289 whole entry, looked up): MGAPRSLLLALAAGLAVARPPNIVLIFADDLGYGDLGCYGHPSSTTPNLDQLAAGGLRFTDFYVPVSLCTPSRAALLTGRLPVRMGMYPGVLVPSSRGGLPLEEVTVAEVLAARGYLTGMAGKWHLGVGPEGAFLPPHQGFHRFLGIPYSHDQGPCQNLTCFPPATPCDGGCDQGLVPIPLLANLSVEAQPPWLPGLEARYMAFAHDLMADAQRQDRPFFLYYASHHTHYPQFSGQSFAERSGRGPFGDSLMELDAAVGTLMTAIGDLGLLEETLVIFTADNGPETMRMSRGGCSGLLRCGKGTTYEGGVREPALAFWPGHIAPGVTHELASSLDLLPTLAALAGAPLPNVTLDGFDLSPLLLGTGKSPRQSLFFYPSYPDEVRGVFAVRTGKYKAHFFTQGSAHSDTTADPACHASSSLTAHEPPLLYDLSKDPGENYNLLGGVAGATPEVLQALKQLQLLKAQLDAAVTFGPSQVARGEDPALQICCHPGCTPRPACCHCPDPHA

For assay [4], the target named is Tyrosine-protein kinase Yes (Homo sapiens) (UniProt P07947). As to the kind of experiment: qHTS for small molecule inhibitors of Yes1 kinase: Primary Screen (AID 686947). Note: nearly all actives have a fitted effect of over 60% in size. Note: potency is the fitted concentration of half-maximal effect. As to conditions: Yes1 kinase biochemical qHTS inhibition; series mostly up to 76.9 µM. In a few lines:
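In this qHTS format, inhibition is expressed relative to DMSO controls with enzyme (maximum) and without enzyme (minimum). The 60 min room-temperature reaction uses 0.1 mM ATP, with ADP detected by luminescence.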

The nature of assay [5]: qHTS for small molecule inhibitors of Yes1 kinase: Counter Assay (AID 686950).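 Note: no kinase present so only ADP-Glo detection of a fixed ADP amount is tested; luminescence from ADP-Glo reporting ADP in a fixed ATP and ADP mixture.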 As to conditions: series mostly up to 76.9 µM. In a few lines: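 ADP-Glo luminescence read after a 60 min room-temperature incubation of compound with an ATP/ADP mix (0.08 mM/0.02 mM) and no kinase, following a 20 min compound preincubation. Signal scaled between ATP+ADP (max) and 0.1 mM ATP-only (min) wells; Tris pH 7.5, Mg2+, DTT.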

The nature of assay [6]: qHTS assay for environmental chemicals that activate the Aryl hydrocarbon Receptor (AhR) signaling pathway (AID 651777). Note: nearly all actives have a fitted effect of over 15% in size. As to conditions: 1A2-DRE human hepatoma cells, luciferase, 24 h; activation: stronger effect = higher value. In a few lines:
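Induction of CYP1A2 transcription through AhR is detected by luciferase in 1A2-DRE hepatoma cells. Compounds or DMSO act for 24 hr at 37 C before a 30 min One-Glo step at room temperature.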

Assay [7] is described as follows: qHTS for Activators of Parkin Expression: LOPAC Validation Assay (NLuc Reporter) (AID 720572; note: potency is the fitted concentration of half-maximal effect). As to conditions: Parkin promoter NanoLuc reporter cells, luminescence; series mostly up to 46.1 µM. Put shortly: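 Compound effects on Parkin promoter activity were measured as NanoLuc luminescence after 24 h at 37 C. The neuronal reporter line also carried FLuc, which was read first. LOPAC compounds were tested at 7 concentrations, with normalization to DMSO (0%) and positive control (100%).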

Assay [8] can be described thus: qHTS for Activators of Parkin Expression: LOPAC Validation Assay (FLuc Reporter) (AID 720573; note: potency is the fitted concentration of half-maximal effect). The conditions noted are these: Cell line, PRKN promoter firefly luciferase reporter; series mostly up to 46.1 µM. In a few lines: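 FLuc signal from Parkin-promoter coincidence reporter neuronal cells, normalized to DMSO and positive control (100%). Cells (1,500/well) pre-incubated 24 h, then exposed to LOPAC compounds in 7-point dose response for 24 h at 37 C, 5% CO2.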

A short description of assay [9]: qHTS assay for small molecule antagonists of the retinoid-related orphan receptor gamma (ROR-gamma) signaling pathway - cell viability counter screen (AID 720652; active = well fitted curve in the direction sought with a large enough effect in the repeat runs; an effect the other way counts as inactive or inconclusive;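 note: CHO reporter cells with doxycycline-induced ROR-gamma expression; compound exposure lasted 16 hr before ATP read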). The conditions noted are these: RORgamma reporter cell line viability counter screen; series mostly up to 92.2 µM. In a few lines: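 CHO RORE-LUC/TET-ROR line, 1,000 cells/well, 37 C 5% CO2 5 hr; cpd or DMSO + doxycycline induction, 16 hr. CellTiter-Glo, 30 min RT, luminescence = ATP content.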

Values joined by “and” are separate entries in the source; they are usually repeats but may differ in a detail not shown here. Equal entries are not always repeated. Values without a mark were called inactive. Records with an inconclusive call do not appear. Entries that show only a call come without a potency. Active and inactive are the calls of the source. Unless noted, calls come from the whole dose curve; as a rule, active = well fitted curve in the direction sought with a large enough effect; inconclusive = small, poorly fitted or top-dose-only effect, or another doubt; inactive = no such curve, though single readings can be large; an effect the other way counts as inactive or inconclusive.

Nuclear receptor ROR-gamma (Homo sapiens), sequence (P51449 whole entry, looked up): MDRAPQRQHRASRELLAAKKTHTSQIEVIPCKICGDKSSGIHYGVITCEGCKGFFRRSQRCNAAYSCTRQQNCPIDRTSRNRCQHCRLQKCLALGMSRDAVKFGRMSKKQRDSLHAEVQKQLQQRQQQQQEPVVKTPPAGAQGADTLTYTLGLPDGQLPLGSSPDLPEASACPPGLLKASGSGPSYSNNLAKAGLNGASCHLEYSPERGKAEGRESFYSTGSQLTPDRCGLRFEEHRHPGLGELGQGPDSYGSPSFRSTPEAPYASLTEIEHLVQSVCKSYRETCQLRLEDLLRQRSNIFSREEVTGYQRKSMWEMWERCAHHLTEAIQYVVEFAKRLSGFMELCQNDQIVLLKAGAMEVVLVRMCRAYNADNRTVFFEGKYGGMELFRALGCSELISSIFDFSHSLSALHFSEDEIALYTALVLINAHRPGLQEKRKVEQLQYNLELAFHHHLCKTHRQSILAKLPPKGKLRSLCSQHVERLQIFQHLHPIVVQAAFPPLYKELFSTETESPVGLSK
Tyrosine-protein kinase Yes (Homo sapiens), sequence (P07947 whole entry, looked up): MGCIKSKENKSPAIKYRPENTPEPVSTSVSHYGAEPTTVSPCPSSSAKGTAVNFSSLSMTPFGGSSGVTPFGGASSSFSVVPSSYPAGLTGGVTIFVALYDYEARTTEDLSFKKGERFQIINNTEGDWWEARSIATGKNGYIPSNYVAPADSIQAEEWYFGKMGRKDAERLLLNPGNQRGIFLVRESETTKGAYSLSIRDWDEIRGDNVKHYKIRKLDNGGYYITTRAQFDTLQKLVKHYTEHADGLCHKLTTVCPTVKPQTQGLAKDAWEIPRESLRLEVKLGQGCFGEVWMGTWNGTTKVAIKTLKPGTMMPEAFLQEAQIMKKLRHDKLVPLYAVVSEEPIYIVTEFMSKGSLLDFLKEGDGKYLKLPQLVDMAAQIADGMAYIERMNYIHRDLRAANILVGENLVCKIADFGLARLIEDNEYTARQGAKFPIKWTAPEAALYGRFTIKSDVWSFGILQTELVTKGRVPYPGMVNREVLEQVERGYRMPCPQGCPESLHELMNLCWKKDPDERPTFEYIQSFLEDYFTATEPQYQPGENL

Turning to `O=c1c(-c2ccc(O)cc2)coc2cc(O)ccc12`, the outcome in [1] and in [3] was inactive. The Potency result in [2] was “inactive”.

Regarding `CN(C)Cc1ccc(-c2nc3cccc4c3n2CCNC4=O)cc1`, the Potency in [4] is 13.7 µM (active). For the same molecule, in assay [5], the result was inactive.

In the case of `CC(=O)N(C)C1(c2ccccc2)CCN(CCC[C@]2(c3ccc(Cl)c(Cl)c3)CCCN(C(=O)c3ccccc3)C2)CC1`, the Potency entry in assay [4] was “inactive”. Also, the outcome in assay [5] was inactive.

Consider `CC(C)OC(=O)C(C)(C)Oc1ccc(C(=O)c2ccc(Cl)cc2)cc1`, for which, in assay [6], the activation was 2.52%. Further, the outcome in assay [3] was “inactive; inhibitor; fitted 0.151 uM”.

`CC(=O)O[C@]1(C(C)=O)CC[C@H]2[C@@H]3C=C(Cl)C4=CC(=O)[C@@H]5C[C@@H]5[C@]4(C)[C@H]3CC[C@@]21C`: the result in assay [1] and in assay [3] was inactive. In addition, the activation in assay [6] was 1.28% and -0.271%. For the same molecule, the Potency result in assay [7], in assay [8] and in [9] was “inactive” each time.

On to `CN(C)CCC(c1ccccc1)c1ccccn1` (stereo unspecified), for which the outcome in [1] and in assay [3] was inactive. In addition, the activation in assay [6] is -0.0214%. The Potency result in assay [7], in [8] and in assay [9] was “inactive” each time.

For the molecule `O=C1NC(=O)C(c2ccccc2)(c2ccccc2)N1`, the result in [1] and in [3] was inactive. In assay [6], the activation was -0.809% and 0.125% and -0.632%. The Potency entry in [2], in [7], in assay [8] and in [9] was “inactive” throughout.

`Clc1ccc(Cn2c(CN3CCCC3)nc3ccccc32)cc1`: the outcome in [3] was “inactive; inhibitor; fitted 0.0054 uM”. Besides, the Potency result in assay [7] and in [8] was “inactive” each time.

For the molecule `Cc1cccc(C)c1OCC(C)N` (stereo unspecified), the result in assay [3] was inactive. In addition, the Potency entry in assay [7] and in [8] was “inactive” throughout.

Take `NC(N)=Nc1nc(CSCC/C(N)=N/S(N)(=O)=O)cs1`: the result in [3] was inactive. For the same molecule, the Potency result in assay [7] and in [8] was “inactive” in each case.

As for `Cc1ccc(F)c(NC(=O)Nc2ccc(-c3cccc4[nH]nc(N)c34)cc2)c1`, the result in assay [5] was inactive.

As to `O=C(O)CCc1nc(-c2ccccc2)c(-c2ccccc2)o1`, in assay [3], the result was inactive. In assay [8], the Potency entry was “inactive”.

As for `CCN(CC)C(=O)c1ccc(O)c(OC)c1`, the outcome in [3] was “inactive; inhibitor; fitted 6.012 uM”. For the same molecule, the Potency result in assay [7] and in [8] was “inactive” throughout.

`O=C1NCC2(CCN(CCc3ccccc3)CC2)O1`: the result in [3] was inactive. Also, the Potency result in assay [7] and in [8] was “inactive” throughout.

As for `CC(=O)CCCCn1c(=O)c2c(ncn2C)n(C)c1=O`, the Potency entry in [7] and in [8] was “inactive” throughout.

As to `CCCCCN(C)CCC(O)(P(=O)(O)O)P(=O)(O)O`, the outcome in assay [3] was inactive. The Potency entry in assay [7] and in assay [8] was “inactive” each time.

Take `CC(C)(C)C(=O)Oc1ccc2c(c1)nc(NC(=O)c1cccc([N+](=O)[O-])c1)n2CCCO`: the molecule was classed as inactive in assay [5].

On to `COc1ccccc1N1CCN(CCCNc2cc(=O)n(C)c(=O)n2C)CC1`, for which, in assay [3], the outcome was inactive. Further, the Potency entry in assay [7] and in assay [8] was “inactive” throughout.

With `CN(C)C1CCN(C(=O)c2ccc(NC(=O)Nc3nc(N4CCOCC4)nc(N4CCOCC4)n3)cc2)CC1`, the result in assay [5] was inactive.

For the molecule `COc1cccc(-c2cc(=O)c3ccccc3o2)c1N`, the Potency result in assay [7] was “inactive”.

As for `CS(=O)c1ccc(-c2nc(-c3ccc(F)cc3)c(-c3ccncc3)[nH]2)cc1` (stereo unspecified), in assay [5], the result was inactive.

Turning to `COC(=O)[C@@H]1[C@H]2C[C@H]3c4[nH]c5ccccc5c4CCN3C[C@@H]2CC[C@@H]1O`, the outcome in assay [3] was “inactive; inhibitor; fitted 2.3934 uM”. The Potency result in assay [7] and in assay [8] was “inactive” in each case.

On to `CC(C)(C)c1ccc(C(O)CCCN2CCC(C(O)(c3ccccc3)c3ccccc3)CC2)cc1` (stereo unspecified), for which the result in assay [3] was inactive. In addition, the Potency result in assay [7] and in assay [8] was “inactive” in each case.

As to `CC(C)NCC(O)COc1cccc2[nH]ccc12` (stereo unspecified), the result in [3] was inactive. The Potency result in [7] was “inactive”.

Turning to `O=c1cc(-c2ccc(O)cc2)oc2cc(O)cc(O)c12`, in [3], the result was inactive. For the same molecule, the Potency in [7] is 16.4 µM (active); in assay [8] it was 3.26 µM (active). Moreover, in assay [9], the Potency result was “inactive”.

In the case of `Clc1ccc(C(c2ccc(Cl)cc2)n2cc[n+](CC(OCc3ccc(Cl)cc3Cl)c3ccc(Cl)cc3Cl)c2)cc1` (stereo unspecified), the outcome in assay [3] was inactive. Besides, the Potency result in assay [7] and in [8] was “inactive” each time.

`CCN(CC)CCOC(=O)c1ccc(N)cc1`: the result in [3] was inactive. In addition, the Potency result in [7] and in assay [8] was “inactive” each time.

For `C[N+](C)(C)CCCCCC[N+](C)(C)C`, the outcome in assay [3] was inactive. In addition, the Potency entry in assay [7] and in assay [8] was “inactive” throughout.

For `COc1ccc(Cc2nccc3cc(OC)c(OC)cc23)cc1OC`, the Potency result in assay [7] and in assay [8] was “inactive” throughout.

Consider `NCCS`, for which, in assay [3], the outcome was inactive. Besides, the Potency result in assay [7] and in assay [8] was “inactive” throughout.

Regarding `CCN(CC)CCNC(=O)c1ccc(N)cc1`, the outcome in assay [3] was inactive. The Potency entry in assay [7] and in [8] was “inactive” in each case.

As to `CC1(C)CCC2=C(O1)c1ccccc1C(=O)C2=O`, in assay [3], the outcome was inactive. Also, the Potency entry in assay [7] and in [8] was “inactive” each time.

Take `O=C(NCCN1CCOCC1)c1ccc(Cl)cc1`: the outcome in assay [3] was inactive. Moreover, the Potency entry in assay [7] and in assay [8] was “inactive” each time.

Take `CCN1CCC[C@H]1CNC(=O)c1cc(S(N)(=O)=O)ccc1OC`: the result in [3] was inactive. Besides, the Potency entry in assay [7] and in assay [8] was “inactive” in each case.
